Experimental data reported in PubChem BioAssay (EPA / NIEHS).
The source made the active and inactive calls. Rule for the calls: active = hit-call score of the fitted dose curve at least 0.9, where 1 is the maximum; inactive = score below 0.9.

What was measured:
[1] = ATG_GLI_CIS: Attagene CIS-FACTORIAL HepG2 Assay for human Zinc Finger Protein GLI1 (AID 2282945); conditions: HepG2, Attagene cis-factorial reporter mRNA, GLI element; actives raise or lower the signal
Method in brief: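 HepG2 cells transiently transfected with cis-promoter multiplexed reporter units report endogenous transcription factor activity. After 24 h chemical exposure, reporter mRNA was quantified by RT-PCR, 6-FAM labelling, HpaI digestion and capillary electrophoresis, with bidirectional fitting against DMSO.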

[2] = target: Bile acid receptor (Homo sapiens) (UniProt Q96RI1); experiment: ATG_IR1_CIS: Attagene CIS-FACTORIAL HepG2 Assay for human Nuclear Receptor Subfamily 1 Group H Member 4 (NR1H4), IR1 submotif (AID 2282946); conditions: IR1 reporter transcription, actives raise or lower the signal
Method in brief: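 Transient MRTU transfection, HepG2; 24 h dosing; RNA → RT-PCR → 6-FAM primer extension → HpaI digest → capillary electrophoresis fluorescence. Gain/loss of signal fitted relative to DMSO.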

[3] = ATG_GRE_CIS: Attagene CIS-FACTORIAL HepG2 Assay for human Glucocorticoid Response Elements (GRE) (AID 2282947); conditions: HepG2 GRE cis-reporter, Attagene multiplex mRNA; actives raise or lower the signal
Method in brief: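 HepG2 cells transiently transfected with multiple cis-promoter reporter units measure endogenous TF activity; 24 h compound exposure. Reporter mRNA quantified by RT-PCR, FAM labelling, HpaI digestion and capillary electrophoresis; bidirectional fit vs DMSO baseline.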

[4] = ATG_ISRE_CIS: Attagene CIS-FACTORIAL HepG2 Assay for human Interferon Regulatory Factor 1 (IRF1) binding to an Interferon-Stimulated Response Element (ISRE) (AID 2282948); conditions: HepG2 ISRE cis-reporter (Attagene), mRNA transcription readout; actives raise or lower the signal
Method in brief: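 Cell-based cis-reporter assay; HepG2; 24 h exposure; reporter mRNA by RT-PCR plus capillary electrophoresis fluorescence; activity in either direction scored relative to DMSO.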

[5] = ATG_M_32_CIS: Attagene CIS-FACTORIAL HepG2 Assay for M32 Transcription Factor (Internal Marker) (AID 2282949); conditions: HepG2 Attagene cis-factorial M32 reporter, mRNA; actives raise or lower the signal;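 note: background control marker of the multiplexed CIS panel rather than a real target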
Method in brief: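 Following 24 h chemical exposure of HepG2 cells transiently expressing cis-promoter reporter constructs, reporter transcript levels were determined by RT-PCR with fluorescent labelling and capillary electrophoresis, then fitted bidirectionally against DMSO.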

[6] = ATG_M_06_CIS: Attagene CIS-FACTORIAL HepG2 Assay for M06 Transcription Factor (Internal Marker) (AID 2282950); conditions: HepG2 Attagene CIS-FACTORIAL M06 internal marker reporter; actives raise or lower the signal
Method in brief: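 Steps: transfect HepG2 with multiplexed cis-element reporter constructs; dose chemical 24 h; extract RNA with DNase treatment; reverse-transcribe, PCR-amplify, 6-FAM label, HpaI digest; separate fragments by capillary electrophoresis. Activity fitted both directions versus DMSO.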

[7] = target: Hypoxia-inducible factor 1-alpha (Homo sapiens) (UniProt Q16665); experiment: ATG_HIF1a_CIS: Attagene CIS-FACTORIAL HepG2 Assay for human Hypoxia Inducible Factor 1 (HIF1A) (AID 2282951); conditions: HepG2 Attagene cis-factorial HIF1a reporter transcription; actives raise or lower the signal
Method in brief: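 Cis-element reporter constructs were transiently transfected into HepG2 cells, which were treated for 24 h; reporter RNA was reverse-transcribed, amplified, labelled and resolved by capillary electrophoresis.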

[8] = target: Hepatocyte nuclear factor 6 (Homo sapiens) (UniProt Q9UBC0); experiment: ATG_HNF6_CIS: Attagene CIS-FACTORIAL HepG2 Assay for human Hepatocyte Nuclear Factor 6 (HNF6) (AID 2282952); conditions: HepG2 Attagene cis-factorial HNF6 reporter transcription; actives raise or lower the signal
Method in brief: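 HepG2 cells transiently transfected with cis-element-driven multiple reporter transcription units, dosed 24 h; reporter mRNA quantified by RT-PCR, FAM primer extension, HpaI digestion and capillary electrophoresis; bidirectional fit versus DMSO baseline.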

[9] = target: Heat shock factor protein 1 (Homo sapiens) (UniProt Q00613); experiment: ATG_HSE_CIS: Attagene CIS-FACTORIAL HepG2 Assay for human Heat Shock Transcription Factor 1 (HSE) (AID 2282953); conditions: HepG2 HSE cis-reporter, Attagene RNA transcription; actives raise or lower the signal
Method in brief: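 Cells were transfected with cis-element-driven reporter constructs, dosed for 24 h, then total RNA was reverse-transcribed and reporter cDNA amplified, FAM-labelled and digested with HpaI. Fragments were resolved by capillary electrophoresis; gain or loss was fitted against DMSO.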

[10] = ATG_MRE_CIS: Attagene CIS-FACTORIAL HepG2 Assay for human Metal Responsive Element (MRE) (AID 2282954); conditions: HepG2 MRE cis-reporter transcription, Attagene multiplex; actives raise or lower the signal
Method in brief: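 HepG2 cells transiently transfected with multiple cis-element reporter units measure endogenous MTF1-driven transcription. After 24 h compound exposure, reporter mRNA is quantified by RT-PCR with 6-FAM labelling, HpaI digestion and capillary electrophoresis; bidirectional fits versus DMSO.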

[11] = ATG_PBREM_CIS: Attagene CIS-FACTORIAL HepG2 Assay for human Phenobarbital-responsive Enhancer Module (PBREM) (AID 2282955); conditions: HepG2 PBREM cis-reporter, Attagene multiplexed transcription; actives raise or lower the signal
Method in brief: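 Multiplexed cis-reporter readout in human hepatoma HepG2 cells; PBREM-regulated transcript quantified after 24 h exposure by fluorescent RT-PCR fragment analysis. Signal changes up or down fitted relative to DMSO.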

[12] = target: Paired box protein Pax-6 (Homo sapiens) (UniProt P26367); experiment: ATG_Pax6_CIS: Attagene CIS-FACTORIAL HepG2 Assay for human Paired Box 6 (PAX6) (AID 2282956); conditions: HepG2 CIS-FACTORIAL PAX6 reporter transcription, RNA readout; actives raise or lower the signal
Method in brief: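 Multiplexed cis-reporter HepG2 system; 24 h treatment; reporter mRNA read by RT-PCR/CE fluorescence; bidirectional fit vs DMSO.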

[13] = ATG_PXRE_CIS: Attagene CIS-FACTORIAL HepG2 Assay for human Pregnane X Receptor Element (PXRE) (AID 2282957); conditions: HepG2 Attagene CIS-FACTORIAL PXRE reporter, mRNA; actives raise or lower the signal
Method in brief: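 HepG2 cells transiently transfected with cis-regulated multiple reporter transcription units; endogenous factor activity measured as reporter mRNA 24 h after dosing. RT-PCR, fluorescent primer extension, HpaI digestion, capillary electrophoresis; bidirectional fit versus DMSO baseline.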

[14] = ATG_PPRE_CIS: Attagene CIS-FACTORIAL HepG2 Assay for human Peroxisome Proliferator-activated Response Element (PPRE) (AID 2282958); conditions: HepG2 PPRE cis-element reporter, Attagene transcription factor profiling; actives raise or lower the signal
Method in brief: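 DMSO served as negative control and baseline for bidirectional curve fitting. Signal came from PPRE-regulated reporter mRNA in HepG2 cells, measured 24 h post-dosing by RT-PCR, 6-FAM primer extension and capillary electrophoresis.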

[15] = ATG_RORE_CIS: Attagene CIS-FACTORIAL HepG2 Assay for human RAR-related Orphan Receptor Element (RORE) (AID 2282959); conditions: HepG2 Attagene cis-factorial RORE reporter, mRNA; actives raise or lower the signal
Method in brief: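 Transfect HepG2 with MRTUs; treat 24 h; extract RNA; RT with oligo(dT); PCR with reporter-specific primers; 6-FAM primer extension; HpaI digest 2 h at 37 C; capillary electrophoresis. Fit vs DMSO, bidirectional.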

[16] = ATG_Sox_CIS: Attagene CIS-FACTORIAL HepG2 Assay for human SRY-box transcription factor (SOX) (AID 2282960); conditions: HepG2 Attagene cis-factorial SOX reporter, mRNA; actives raise or lower the signal
Method in brief: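 Fluorescence-labelled cDNA fragments from reporter transcripts, sized by CE, give the signal. Cells: HepG2, transiently transfected with cis-regulated reporter units. Exposure 24 h; DMSO negative control; bidirectional curve fitting.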

[17] = target: Transcription factor Sp1 (Homo sapiens) (UniProt P08047); experiment: ATG_Sp1_CIS: Attagene CIS-FACTORIAL HepG2 Assay for human Specificity Protein 1 (Sp1) (AID 2282961); conditions: HepG2 Sp1 cis-reporter transcription, actives raise or lower the signal
Method in brief: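 Chemicals are dosed onto HepG2 cells transfected with multiple cis-promoter reporter constructs, and after 24 h reporter RNA is reverse-transcribed, PCR-amplified and resolved by capillary electrophoresis for fluorescence quantitation; activity is scored up or down against DMSO.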

[18] = ATG_SREBP_CIS: Attagene CIS-FACTORIAL HepG2 Assay for human Sterol Regulatory Element Binding (SREBP) (AID 2282962); conditions: HepG2 Attagene cis-factorial SREBP reporter, mRNA; actives raise or lower the signal
Method in brief: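 mRNA induction of transfected cis-promoter reporters in HepG2 cells, 24 h post-dose. Detection: RT-PCR with 6-FAM-labelled products, HpaI digest, capillary electrophoresis. DMSO served as negative control and baseline.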

[19] = target: Signal transducer and activator of transcription 3 (Homo sapiens) (UniProt P40763); experiment: ATG_STAT3_CIS: Attagene CIS-FACTORIAL HepG2 Assay for human Signal Transducer and Activator of Transcription 3 (STAT3) (AID 2282963); conditions: HepG2, Attagene cis-factorial STAT3 reporter transcription; actives raise or lower the signal
Method in brief: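 HepG2 cells transiently transfected with cis-element-driven multiple reporter transcription units; after 24 h chemical exposure, reporter mRNA measured by RT-PCR, 6-FAM primer-extension labelling, HpaI digestion and capillary electrophoresis. Bidirectional fitting versus DMSO baseline.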

[20] = ATG_TA_CIS: Attagene CIS-FACTORIAL HepG2 Assay for human TA Basal Promoter (AID 2282964); conditions: HepG2 Attagene CIS-factorial TA basal promoter reporter; actives raise or lower the signal
Method in brief: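 Steps: transfect HepG2 with MRTUs; dose 24 h; isolate RNA, DNase-treat, reverse-transcribe; PCR and FAM-label reporter cDNA; digest with HpaI 2h at 37 C; run capillary electrophoresis. Activity fitted both directions against DMSO.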

Sequence of Bile acid receptor (Homo sapiens) (Q96RI1 whole entry, looked up): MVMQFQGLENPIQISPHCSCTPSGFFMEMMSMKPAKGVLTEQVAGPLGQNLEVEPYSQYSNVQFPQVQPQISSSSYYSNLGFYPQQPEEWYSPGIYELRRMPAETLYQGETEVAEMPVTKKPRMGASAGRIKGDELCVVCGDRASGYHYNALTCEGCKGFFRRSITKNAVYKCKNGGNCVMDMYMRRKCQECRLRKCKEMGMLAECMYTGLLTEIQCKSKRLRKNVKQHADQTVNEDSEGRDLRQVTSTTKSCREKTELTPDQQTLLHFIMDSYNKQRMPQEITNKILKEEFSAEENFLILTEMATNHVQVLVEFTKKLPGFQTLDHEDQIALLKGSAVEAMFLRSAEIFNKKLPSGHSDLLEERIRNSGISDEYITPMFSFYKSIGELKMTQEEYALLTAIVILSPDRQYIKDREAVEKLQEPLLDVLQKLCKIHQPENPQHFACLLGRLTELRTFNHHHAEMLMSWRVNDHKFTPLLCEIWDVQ
Sequence of Paired box protein Pax-6 (Homo sapiens) (P26367 whole entry, looked up): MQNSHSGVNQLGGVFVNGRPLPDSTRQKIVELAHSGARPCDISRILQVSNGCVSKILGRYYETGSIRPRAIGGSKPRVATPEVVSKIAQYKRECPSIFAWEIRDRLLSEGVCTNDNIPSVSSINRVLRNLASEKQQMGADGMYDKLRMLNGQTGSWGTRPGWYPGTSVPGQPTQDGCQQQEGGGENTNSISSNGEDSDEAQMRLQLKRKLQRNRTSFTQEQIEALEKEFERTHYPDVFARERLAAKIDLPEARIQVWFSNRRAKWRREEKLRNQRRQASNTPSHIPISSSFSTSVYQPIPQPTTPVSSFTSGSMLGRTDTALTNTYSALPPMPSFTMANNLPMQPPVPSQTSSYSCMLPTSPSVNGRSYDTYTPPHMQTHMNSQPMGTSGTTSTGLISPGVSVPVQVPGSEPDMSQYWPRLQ
Sequence of Signal transducer and activator of transcription 3 (Homo sapiens) (P40763 whole entry, looked up): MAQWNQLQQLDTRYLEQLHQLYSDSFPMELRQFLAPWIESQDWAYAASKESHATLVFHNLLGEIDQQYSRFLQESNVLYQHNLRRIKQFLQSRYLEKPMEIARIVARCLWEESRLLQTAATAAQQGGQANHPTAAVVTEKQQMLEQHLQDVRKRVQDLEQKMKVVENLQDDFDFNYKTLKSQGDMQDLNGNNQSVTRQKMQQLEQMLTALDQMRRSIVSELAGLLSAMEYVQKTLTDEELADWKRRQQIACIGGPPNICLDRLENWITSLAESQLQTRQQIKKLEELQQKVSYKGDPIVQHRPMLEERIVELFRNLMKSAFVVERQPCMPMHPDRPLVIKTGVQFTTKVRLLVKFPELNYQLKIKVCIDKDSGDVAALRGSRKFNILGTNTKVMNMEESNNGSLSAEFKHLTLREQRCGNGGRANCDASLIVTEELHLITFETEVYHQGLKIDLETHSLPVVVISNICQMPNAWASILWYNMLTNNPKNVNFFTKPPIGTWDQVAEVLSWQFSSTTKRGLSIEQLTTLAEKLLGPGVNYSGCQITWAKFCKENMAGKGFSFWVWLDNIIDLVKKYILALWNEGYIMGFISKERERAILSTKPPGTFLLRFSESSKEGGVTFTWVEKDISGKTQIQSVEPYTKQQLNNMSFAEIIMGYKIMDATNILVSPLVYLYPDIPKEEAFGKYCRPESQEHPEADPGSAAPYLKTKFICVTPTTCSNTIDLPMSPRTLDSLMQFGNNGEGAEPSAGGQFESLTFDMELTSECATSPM
Sequence of Transcription factor Sp1 (Homo sapiens) (P08047 whole entry, looked up): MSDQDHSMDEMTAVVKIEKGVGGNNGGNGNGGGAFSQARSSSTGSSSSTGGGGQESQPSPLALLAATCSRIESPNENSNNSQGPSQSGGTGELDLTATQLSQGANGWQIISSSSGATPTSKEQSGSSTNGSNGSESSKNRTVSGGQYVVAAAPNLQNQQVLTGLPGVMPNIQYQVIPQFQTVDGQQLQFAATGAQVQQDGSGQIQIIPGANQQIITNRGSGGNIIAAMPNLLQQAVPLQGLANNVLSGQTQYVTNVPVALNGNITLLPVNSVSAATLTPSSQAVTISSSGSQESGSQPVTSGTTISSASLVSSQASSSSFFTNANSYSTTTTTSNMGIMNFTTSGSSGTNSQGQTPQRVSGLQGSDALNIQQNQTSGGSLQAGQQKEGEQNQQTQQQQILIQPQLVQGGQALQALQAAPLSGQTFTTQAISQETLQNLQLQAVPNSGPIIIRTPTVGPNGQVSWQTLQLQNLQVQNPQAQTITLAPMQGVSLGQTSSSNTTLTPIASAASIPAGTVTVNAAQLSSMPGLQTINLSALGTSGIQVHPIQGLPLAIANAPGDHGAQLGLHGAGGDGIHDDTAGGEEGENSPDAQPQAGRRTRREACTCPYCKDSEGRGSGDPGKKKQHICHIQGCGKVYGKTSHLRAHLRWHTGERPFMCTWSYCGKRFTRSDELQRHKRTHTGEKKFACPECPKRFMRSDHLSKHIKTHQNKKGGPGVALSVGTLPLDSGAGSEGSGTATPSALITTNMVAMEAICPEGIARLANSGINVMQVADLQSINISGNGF
Sequence of Hepatocyte nuclear factor 6 (Homo sapiens) (Q9UBC0 whole entry, looked up): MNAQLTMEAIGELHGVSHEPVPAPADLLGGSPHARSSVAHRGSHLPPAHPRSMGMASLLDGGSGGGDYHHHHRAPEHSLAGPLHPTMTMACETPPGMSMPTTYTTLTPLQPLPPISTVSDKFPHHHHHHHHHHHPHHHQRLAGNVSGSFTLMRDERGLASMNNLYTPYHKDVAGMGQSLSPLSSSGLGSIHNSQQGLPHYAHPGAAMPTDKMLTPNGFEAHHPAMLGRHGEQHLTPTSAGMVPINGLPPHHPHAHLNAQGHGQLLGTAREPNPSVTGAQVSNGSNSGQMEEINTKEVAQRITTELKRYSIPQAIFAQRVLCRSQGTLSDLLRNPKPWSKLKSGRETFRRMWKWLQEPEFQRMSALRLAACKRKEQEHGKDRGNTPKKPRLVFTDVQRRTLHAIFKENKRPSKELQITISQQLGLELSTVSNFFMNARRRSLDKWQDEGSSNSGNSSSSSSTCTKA
Sequence of Heat shock factor protein 1 (Homo sapiens) (Q00613 whole entry, looked up, the tested form may be a part): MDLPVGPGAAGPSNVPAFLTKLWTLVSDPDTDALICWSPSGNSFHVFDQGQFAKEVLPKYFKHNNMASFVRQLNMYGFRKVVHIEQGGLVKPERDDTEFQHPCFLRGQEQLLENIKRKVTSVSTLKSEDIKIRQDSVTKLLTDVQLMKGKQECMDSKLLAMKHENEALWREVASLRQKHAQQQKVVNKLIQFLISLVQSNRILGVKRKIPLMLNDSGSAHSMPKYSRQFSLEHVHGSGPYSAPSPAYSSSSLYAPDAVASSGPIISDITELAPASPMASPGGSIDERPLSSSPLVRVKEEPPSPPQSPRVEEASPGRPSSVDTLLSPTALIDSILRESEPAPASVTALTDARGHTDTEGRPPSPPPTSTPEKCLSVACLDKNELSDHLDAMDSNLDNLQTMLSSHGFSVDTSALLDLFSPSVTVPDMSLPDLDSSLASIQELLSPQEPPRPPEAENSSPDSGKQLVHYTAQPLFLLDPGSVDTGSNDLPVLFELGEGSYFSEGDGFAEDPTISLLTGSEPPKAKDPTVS
Sequence of Hypoxia-inducible factor 1-alpha (Homo sapiens) (Q16665 whole entry, looked up): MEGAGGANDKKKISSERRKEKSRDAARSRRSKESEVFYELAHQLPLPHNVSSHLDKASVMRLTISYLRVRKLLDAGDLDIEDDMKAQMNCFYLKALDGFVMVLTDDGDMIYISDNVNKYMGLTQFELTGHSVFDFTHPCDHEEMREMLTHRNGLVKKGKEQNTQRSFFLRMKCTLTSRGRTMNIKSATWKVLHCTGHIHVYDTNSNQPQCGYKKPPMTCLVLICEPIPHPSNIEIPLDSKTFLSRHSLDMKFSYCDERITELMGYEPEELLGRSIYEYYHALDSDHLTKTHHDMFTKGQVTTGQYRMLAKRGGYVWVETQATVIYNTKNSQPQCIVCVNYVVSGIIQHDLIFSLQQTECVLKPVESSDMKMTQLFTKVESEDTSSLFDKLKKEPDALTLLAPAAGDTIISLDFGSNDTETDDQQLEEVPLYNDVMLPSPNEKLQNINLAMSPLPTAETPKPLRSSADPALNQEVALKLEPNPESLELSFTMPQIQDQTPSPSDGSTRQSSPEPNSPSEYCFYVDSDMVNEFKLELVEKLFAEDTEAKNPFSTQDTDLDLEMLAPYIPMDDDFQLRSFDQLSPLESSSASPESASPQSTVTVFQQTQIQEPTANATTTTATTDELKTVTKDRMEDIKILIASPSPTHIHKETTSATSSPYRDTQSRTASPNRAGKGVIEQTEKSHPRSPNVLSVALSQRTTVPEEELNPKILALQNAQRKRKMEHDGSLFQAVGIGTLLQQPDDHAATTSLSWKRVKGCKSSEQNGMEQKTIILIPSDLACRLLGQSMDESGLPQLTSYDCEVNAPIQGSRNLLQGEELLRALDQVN

Cc1ccc(S(=O)(=O)OCC(F)(F)C(F)(F)C(F)(F)C(F)(F)C(F)(F)C(F)F)cc1
outcome [1]: inactive | outcome [2]: inactive | outcome [3]: inactive | outcome [4]: inactive | outcome [5]: inactive | outcome [6]: inactive | outcome [7]: inactive | outcome [8]: inactive | outcome [9]: inactive | outcome [10]: inactive | outcome [11]: inactive | outcome [12]: inactive | AC50 [13]: 1.95 µM (active) | outcome [14]: inactive | outcome [15]: inactive | outcome [16]: inactive | outcome [17]: inactive | outcome [18]: inactive | outcome [19]: inactive

CC(Cc1ccc(O)c(O)c1)C(C)Cc1ccc(O)c(O)c1 (stereo not drawn)
outcome [1]: inactive | outcome [2]: inactive | outcome [3]: inactive | outcome [4]: inactive | outcome [5]: inactive | outcome [6]: inactive | AC50 [7]: 8.95 µM (active) | outcome [8]: inactive | AC50 [9]: 57.7 µM (active) | AC50 [10]: 22.3 µM (active) | AC50 [11]: 9.19 µM (active) | AC50 [12]: 22.1 µM (active) | AC50 [13]: 8.39 µM (active) | outcome [14]: inactive | AC50 [15]: 6.13 µM (active) | AC50 [16]: 33.4 µM (active) | AC50 [17]: 8.73 µM (active) | outcome [18]: inactive | outcome [19]: inactive

CCN(CC)c1ccc2c(C)cc(=O)oc2c1
outcome [1]: inactive | outcome [2]: inactive | outcome [3]: inactive | outcome [4]: inactive | outcome [5]: inactive | outcome [6]: inactive | outcome [7]: inactive | outcome [8]: inactive | outcome [9]: inactive | AC50 [10]: 71.9 µM (active) | outcome [11]: inactive | AC50 [12]: 65.9 µM (active) | AC50 [13]: 2.92 µM (active) | AC50 [14]: 50.2 µM (active) | outcome [15]: inactive | outcome [16]: inactive | outcome [17]: inactive | outcome [18]: inactive | outcome [19]: inactive | outcome [20]: inactive
